KDM4E inh = qHTS Assay for Inhibitors of Human Jumonji Domain Containing 2E (JMJD2E); Lysine-specific demethylase 4E (Homo sapiens), B2RXH2; JMJD2E catalytic domain, FDH-coupled NADH fluorescence (FDH is formaldehyde dehydrogenase); Potency, µM (titrated, usually from 57.1 µM), without a hit: at the top dose activity change, negative = inhibition, actives largely listed as inhibitors; hit rate 1.6% among 230,000;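 further: potency means the concentration at half of the fitted maximal effect; 0% = wells with enzyme and -100% = buffer wells without enzyme; nearly all actives have a fitted effect of over 50% in size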
NPSR antagonist = qHTS Assay for Antagonists of the Neuropeptide S Receptor: cAMP Signal Transduction; AID 1461, 2008; Potency, µM (series often up to 38.3 µM), for inactives: at the highest dose activity change, negative = inhibition, usual class: inhibitors; CHO-NPSR cells, cAMP TR-FRET, antagonist mode; hit rate 1% among 220,000; Q6W5P4; active means well fitted curve in the direction sought with a large enough effect; inconclusive means small, poorly fitted or top-dose-only effect, or another doubt; inactive means no such curve, though single readings can be large; an effect the other way counts as inactive or inconclusive; further: potency means the concentration at half of the fitted maximal effect; nearly all actives have a fitted effect of over 50% in size
Target sequence (Q6W5P4 whole entry, looked up): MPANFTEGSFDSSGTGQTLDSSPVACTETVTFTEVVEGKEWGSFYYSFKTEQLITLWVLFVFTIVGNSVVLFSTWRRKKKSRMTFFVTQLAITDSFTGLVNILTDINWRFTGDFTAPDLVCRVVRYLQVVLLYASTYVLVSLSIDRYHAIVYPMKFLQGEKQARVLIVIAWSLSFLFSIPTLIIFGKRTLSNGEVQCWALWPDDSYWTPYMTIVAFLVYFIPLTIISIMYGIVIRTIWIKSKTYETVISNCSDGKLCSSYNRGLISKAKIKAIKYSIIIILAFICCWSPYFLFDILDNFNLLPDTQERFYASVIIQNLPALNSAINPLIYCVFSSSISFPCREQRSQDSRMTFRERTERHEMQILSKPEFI
ALDH1A1 block = qHTS Assay for Inhibitors of Aldehyde Dehydrogenase 1 (ALDH1A1); Potency, µM (titrated, usually from 75.3 µM), for inactives: top-dose activity, negative = inhibition, actives largely listed as inhibitors; hit rate 7.3% among 220,000; Aldehyde dehydrogenase 1A1 (Homo sapiens), P00352; Purified ALDH1A1, NADH fluorescence, propionaldehyde substrate;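 further: potency means the concentration at half of the fitted maximal effect; plate controls were no enzyme wells and a reference inhibitor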
Coupling enz = qHTS Assay for Inhibitors of Fructose-1,6-bisphosphate Aldolase from Giardia Lamblia: Coupling assay counterscreen. activity change, negative = inhibition, % at 58.2 µM, hits read low. coupling enzyme system counterscreen, AmpLite Red fluorescence. hit rate 0.67% among 290,000; in the data active means activity change below about -30%
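Counterscreen of the coupled detection system alone, without aldolase: glyceraldehyde-3-phosphate coupling enzymes plus AmpLite Red readout. Compounds at 57.5 uM final, 10 min RT preincubation, 20 min RT reaction, fluorescence 525/598 nm.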
Sfp inh = qHTS Assay for Inhibitors of Bacillus subtilis Sfp phosphopantetheinyl transferase (PPTase) | AID 1490, 2009 | Biochemical Sfp PPTase activity, qHTS | Potency, µM, for the others: largest response in the series, negative = inhibition, most hits filed as inhibitors | hit rate 3.5% among 310,000; active means well fitted curve in the direction sought with a large enough effect; inconclusive means small, poorly fitted or top-dose-only effect, or another doubt; inactive means no such curve, though single readings can be large; an effect the other way counts as inactive or inconclusive;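 further: the enzyme is Sfp with the accession as filed and its product quenches rhodamine fluorescence; potency means the concentration at half of the fitted maximal effect; 0% = enzyme reaction without inhibitor and -100% = no enzyme wells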
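Reaction rates are the 30-min fluorescence difference (ex 525, em 598 nm) in wells containing 15 nM Sfp, 5 uM rhodamine-CoA and 12.5 uM BHQ-2-YbbR at pH 7.6 with 10 mM MgCl2.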
RGS12 GoLoco inh = qHTS Assay for Inhibitors of RGS12 GoLoco Motif Activity (Red Fluorophore); Guanine nucleotide-binding protein G(i) subunit alpha-1 (Homo sapiens), P63096; Gai1:RGS12 GoLoco peptide FP, rhodamine, 10 min; Potency, µM (highest dose often 61.6 µM), for inactives: top-dose activity, negative = inhibition, usual class: inhibitors; hit rate 0.44% among 230,000; AID 880, 2007; active means well fitted inhibition curve with a large enough effect, not every such curve was filed as active; inactive means no such curve, though single readings can be large or run the other way; further: potency means the concentration at half of the fitted maximal effect; nearly all actives have a fitted effect of over 30% in size
Target sequence (P63096 whole entry, looked up): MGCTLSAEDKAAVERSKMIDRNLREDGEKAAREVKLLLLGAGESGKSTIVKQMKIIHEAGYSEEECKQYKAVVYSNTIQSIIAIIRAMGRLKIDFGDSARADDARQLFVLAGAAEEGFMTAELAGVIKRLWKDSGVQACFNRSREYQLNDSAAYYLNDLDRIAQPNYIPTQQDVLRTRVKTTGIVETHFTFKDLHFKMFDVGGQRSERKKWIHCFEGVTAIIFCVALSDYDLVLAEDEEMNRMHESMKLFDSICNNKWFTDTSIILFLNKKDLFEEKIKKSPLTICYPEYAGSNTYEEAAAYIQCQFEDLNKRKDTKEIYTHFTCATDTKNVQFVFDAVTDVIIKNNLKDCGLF
Active calls of the source: *; u = inconclusive; x = no result given; ! = not active in a repeat; [ ] = another dose, or the depositor's remark. An excerpt weighted towards active compounds, which were near 8.5% of everything screened. Unless noted, the call rests on the fitted dose curve; in most records, active means well fitted inhibition curve with a large enough effect (not every such curve was filed as active); inconclusive means small, poorly fitted or top-dose-only effect, or another doubt; inactive means no such curve, though single readings can be large or run the other way. Unless noted, on the % scale 0 is the no-effect control and ±100 the full control effect.

SMILES | KDM4E inh | NPSR antagonist | ALDH1A1 block | Coupling enz | Sfp inh | RGS12 GoLoco inh
O=C1CCC(C(=O)N2CCCC(Nc3ccc(F)cc3)C2)=NN1 (stereo unspecified) | x | x | x | 1 | 14% | x
CCSc1ncnc2c1sc1nc3c(cc12)COC(C)(C)C3 | 0% | -11% | 0.79µM* | 2 | 8% | 12%
CCn1c(/C=C/N(C)c2ccccc2)[n+](CC)c2ccc(Cl)cc21 | -23% | -7%[46.1 µM] | u | 0 | -2% | 1µM*
CCNS(=O)(=O)c1ccc(CCC(=O)O)cc1 | -3% | 13% | 22% | 4 | 15% | 0%
O=c1[nH]nc(CNc2ccc(C(F)(F)F)cc2)c2ccccc12 | -1% | -26% | 14% | 1 | 3% | 4%
N#CC1=C(S)N(c2ccccc2)C(c2ccc(-c3cccc(Cl)c3)o2)NC1=O (stereo unspecified) | -22% | -51% | u | 5 | 28µM* | 15%
CCOCCCNC1=C(Cl)C(=O)c2ccccc2C1=O | u | u | x | -24 | 45µM* | 3.2µM*
O=C(NC1CCCCC1)c1cccnc1C(=O)O | u | 2%[46.1 µM] | u | -15 | 79µM* | -3%
O=C(O[C@@H]1Cc2c(O)cc(O)cc2OC1c1ccc(O)c(O)c1)c1cc(O)c(O)c(O)c1 (stereo partly specified) | 7.1µM* | x | -7% | -2 | 50µM* | 2%
COc1ccc(OC)c(C2C(C(=O)c3cccs3)=C(O)C(=O)N2CCN2CCOCC2)c1 (stereo unspecified) | x | x | x | -2 | u | x
Cc1ccc2c(c1)c1c3n2CCNC3CCC1 (stereo unspecified) | x | x | x | 2 | 4% | x
COCCNC(=O)CNC(c1ccccc1)c1ccccc1 | 5% | 4% | u | -4 | 45µM* | -5%
Clc1nssc1=Nc1ccc(Br)cc1 | 11µM* | -23% | 1.8µM* | 2 | 10µM* | 13%
Cc1cc2cc(CN(CCCN3CCOCC3)C(=O)NC3CCCCC3)c(=O)[nH]c2cc1C | u | u | u | -21 | 45µM* | -13%
S=c1[nH]nc(Cn2nnc3ccccc32)n1-c1ccccc1 | 0% | 4% | -3% | 3 | 5% | 5%
Cc1ccc(C(=O)Nc2ccc(N3CCOCC3)nc2)cc1 | -2% | -10%[46.1 µM] | 3% | -1 | 16% | 2%
CN1CCN(C(=S)NC(=O)c2cccc([N+](=O)[O-])c2)CC1 | x | x | x | 1 | 32µM* | x
Cc1c(C(=O)N2CCN(CCc3ccccc3)CC2)oc2ccccc12 | -5% | 1%[46.1 µM] | 14µM* | 9 | 16% | 4%
CCOC(=O)c1c(C)oc2c1c(C(c1cccnc1)N1CCCCC1)c(O)c1ccccc12 (stereo unspecified) | u | -8%[46.1 µM] | u | -36* | -19% | -7%
CC(=O)[C@@H]1[C@@H]2C(=O)N(C3CCCCC3)C(=O)[C@@H]2C2c3ccccc3C=CN21 (stereo partly specified) | u | -9%[46.1 µM] | 7.1µM* | x | -29% | 14%
CCc1cc2c(N3CCCCC3)ncnc2s1 | u | -7%[46.1 µM] | 20µM* | -1 | -25% | -6%
COc1ccc(N2CCN(C(=O)CSc3ccc(C)cc3)CC2)cc1 | 5% | 0% | 9% | 2 | 7% | -2%
COc1ccccc1-c1nc(NCc2cnc(C)cn2)c2ccccc2n1 | u | x | u | -5 | 50µM* | -23%
Cc1cnnn1-c1cccc([N+](=O)[O-])c1 | -4% | 13% | 5% | 8 | -13% | -6%
COc1ccc2cc(C(=O)C3CCCN(C(=O)c4cncs4)C3)ccc2c1 (stereo unspecified) | x | x | x | x | 8% | x
SMILES | KDM4E inh | NPSR antagonist | ALDH1A1 block | Coupling enz | Sfp inh | RGS12 GoLoco inh
CCN1CCCc2cc(CN(CCN3CCOCC3)C(=S)Nc3ccccc3OC)ccc21 | -23% | -31% | u | -3 | 15% | 8%
COc1ccc(Cl)cc1NC(=S)NCc1ccco1 | 2% | -11%[46.1 µM] | 4% | -3 | 10% | 2%
CN(C)S(=O)(=O)c1ccc2c(c1)nc(CCC(=O)Nc1ccc3c(c1)OCO3)n2C | -3% | -1% | 5µM* | -3 | -10% | 19%
COc1ccc(-n2c(Cc3cccn3C)nnc2SCC(=O)Nc2ccccc2C)cc1 | -2% | -22%[46.1 µM] | u | 1 | -8% | 15%
CC1(C)CC(=O)C(N=Nc2c(Cl)cc(Cl)cc2Cl)=C(O)C1 | 3% | 14% | 2µM* | 4 | -4% | -3%
O=CN/C=C/c1cc(O)ccc1O | u | 59% | u | -18 | 14µM* | -21%
CN1N=C(C(=O)N2CCCC(N3CCN(c4ccc(F)cc4)CC3)C2)CCC1=O (stereo unspecified) | x | x | x | x | 7% | x
CC1=C(C(=O)N2CCOCC2)C(c2ccc(Cl)cc2)NC(=S)N1 (stereo unspecified) | -8% | -3%[46.1 µM] | -15% | 3 | -7% | x
O=C(N/N=C/C=C/c1ccco1)c1cnccn1 | 0% | 24% | 3.2µM* | -10 | 10µM* | -5%
Cc1cc(Nc2ccccc2C(=O)O)n(-c2ccc([N+](=O)[O-])cc2)n1 | 0% | 31% | x | 2 | 33% | 10%
CCCC1Nc2ccc(C(=O)O)cc2C2C=CCC12 (stereo unspecified) | -1% | -10% | u | -3 | u | 34%
CC1=NN(c2ccc(S(=O)(=O)O)cc2Cl)C(=O)C1 | 10% | 0% | 11µM* | -24 | u | 3%
COc1cc(C(C)C)c2c(c1)S(=O)(=O)N(COc1cc(=O)n3cccc(OCCN4CCCCC4)c3n1)C2=O | x | x | x | -1 | -18% | x
Cc1ccc2cc(CN(Cc3ccccc3)Cc3nnnn3C3CCCC3)c(=O)[nH]c2c1 | u | u | 10µM* | 6 | -2% | 3%
CN(C)S(=O)(=O)c1ccc(Cl)c(NC(=O)CN2CCN(Cc3ccc4c(c3)OCO4)CC2)c1 | -6% | 30% | x | -2 | -2% | 6%
CCN(CC)c1ccc2c(C)cc(=O)oc2c1 | x | x | u | x | x | -4%
CCOC(=O)CNC1CC(=O)N(c2cccc(Cl)c2)C1=O (stereo unspecified) | 0% | -21%[46.1 µM] | 18µM* | 2 | -30% | -6%
Cc1c(NC(=O)OCCNC(=O)Nc2ccccc2)sc(=S)n1C | -3% | -14%[46.1 µM] | -9% | 1 | -24% | 3%
Nc1ccccc1SCc1ccccc1Cl | 3% | 9% | -2% | -1 | 20µM* | 5%
N#C/C(=C\c1ccccc1[N+](=O)[O-])c1nc(C2CC2)cs1 | -5% | -22% | 10µM* | 3 | -12% | 3%
COc1ccc(-c2c[n+]3c4n2CCCCC4=C(c2ccc(Br)cc2)C3)cc1 | u | u | u | -2 | 45µM* | 129%
CCC(=O)Nc1ccc2nc(SCC(=O)N3CCCC3)sc2c1 | 7% | -11%[46.1 µM] | u | 0 | 23% | 6%
COc1ccc(OC)c(-n2nnnc2SCC(=O)N2CCN(C(=O)c3ccco3)CC2)c1 | -8% | -3% | u | 4 | 14% | -4%
